Only some compounds are listed: those with a hit (about 11% of all), similar ones and a draw of the others.
Tau fluor cs: Counterscreen qHTS for Inhibitors of Tau Fibril Formation, Fluorescence Polarization | tau K18 P301L Alexa594 fluorescence, heparin fibrillization | Potency, µM (top dose mostly 57.7 µM), without a hit: top-dose activity change, negative = decrease | actives 0.93% (n = 280,000); also: potency is read from the fitted curve at half-maximal effect; nearly all actives have a fitted effect of over 55% in size
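Human K18 P301L tau (15 uM unlabeled plus 0.24 uM Alexa 594-labeled, final) in 100 mM sodium acetate pH 7 was mixed with compound and 20 uM heparin and incubated 6 hr at 37 C.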
Tau fibril ThT: qHTS for Inhibitors of Tau Fibril Formation, Thioflavin T Binding; Microtubule-associated protein tau (Homo sapiens), P10636; recombinant tau K18 P301L (four-repeat tau fragment), heparin-induced fibrillization, ThT fluorescence; Potency, µM (top dose mostly 57.4 µM), for the others: at the highest dose activity, negative = inhibition, most hits filed as inhibitors; actives 2.1% (n = 270,000); AID 1460, 2008; also: potency is read from the fitted curve at half-maximal effect; nearly all actives have a fitted effect of over 55% in size
Target sequence (P10636 561-689 P618L limits assumed): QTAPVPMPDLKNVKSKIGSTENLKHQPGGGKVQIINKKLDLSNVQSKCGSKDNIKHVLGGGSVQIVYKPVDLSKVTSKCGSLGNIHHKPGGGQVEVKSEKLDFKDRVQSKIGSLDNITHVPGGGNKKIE
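In this qHTS, human K18 P301L tau is incubated with compound and heparin for 6 hr at 37 C, and Thioflavin T fluorescence then reports fibril load.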
Sfp PPTase inh: qHTS Assay for Inhibitors of Bacillus subtilis Sfp phosphopantetheinyl transferase (PPTase). Biochemical Sfp PPTase activity, qHTS. Potency, µM, for the others: largest response in the series, negative = inhibition, most hits filed as inhibitors. AID 1490, 2009. actives 3.5% (n = 310,000);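 also: the enzyme is Sfp with the accession as filed and its product quenches rhodamine fluorescence; potency is read from the fitted curve at half-maximal effect; 0% = enzyme reaction without inhibitor and -100% = no enzyme wells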
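Step 1, compound plus 15 nM Sfp-PPTase, 15 min, room temperature. Step 2, add rhodamine-CoA (5 uM) and BHQ-2-YbbR (12.5 uM). Step 3, read 525/598 nm fluorescence at 0 and 30 min.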
Tau fibril FP: qHTS for Inhibitors of Tau Fibril Formation, Fluorescence Polarization. Microtubule-associated protein tau (Homo sapiens), P10636. K18 P301L tau heparin fibrillization, Alexa594 FP, 6 h. Potency, µM (doses to about 57.7 µM), for inactives: top-dose activity, negative = inhibition, most hits filed as inhibitors. actives 0.39% (n = 280,000); also: potency is read from the fitted curve at half-maximal effect; nearly all actives have a fitted effect of over 55% in size
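Human K18 P301L fragment (15 uM unlabeled plus 0.24 uM Alexa 594-labeled) in 100 mM sodium acetate pH 7 with compound, aggregation induced by 20 uM heparin for 6 hr at 37 C. ThT (30 uM) added for 1 hr, then Alexa 594 FP read.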
FBPA coupling cs: qHTS Assay for Inhibitors of Fructose-1,6-bisphosphate Aldolase from Giardia Lamblia: Coupling assay counterscreen | coupling enzyme system counterscreen, AmpLite Red fluorescence | activity change, negative = inhibition, % at 58.2 µM, hits read low | actives 0.67% (n = 290,000) | AID 2472, 2010; in the data active = activity change below about -30%
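Counterscreen lacking aldolase: glyceraldehyde-3-phosphate coupling-enzyme reagent preincubated 10 min at RT with compound (at 57.5 uM final), then substrate/coupling system with AmpLite Red added; fluorescence read at 525/598 nm after 20 min RT.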
G9a block: qHTS Assay for Inhibitors of Histone Lysine Methyltransferase G9a; Histone-lysine N-methyltransferase EHMT2 (Homo sapiens), Q96KQ7; G9a H3K9 monomethylation, AlphaScreen, 2 h; Potency, µM (top dose mostly 102 µM), inactives show at the top dose activity, negative = inhibition, hits mostly inhibitors; actives 8.8% (n = 350,000); AID 504332, 2011; also: potency is read from the fitted curve at half-maximal effect; nearly all actives have a fitted effect of over 75% in size
Target sequence (Q96KQ7 913-1193 limits assumed): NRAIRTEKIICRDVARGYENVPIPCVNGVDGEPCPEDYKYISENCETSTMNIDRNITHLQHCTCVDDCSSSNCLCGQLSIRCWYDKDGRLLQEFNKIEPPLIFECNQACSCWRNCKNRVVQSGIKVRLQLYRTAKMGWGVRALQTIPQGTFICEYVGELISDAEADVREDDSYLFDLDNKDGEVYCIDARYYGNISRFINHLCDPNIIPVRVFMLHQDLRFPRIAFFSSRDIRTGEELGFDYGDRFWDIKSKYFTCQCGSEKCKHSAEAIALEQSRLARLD
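Using a bead-based AlphaScreen, monomethylated H3K9 product from 2 h room-temperature reactions (G9a 20 nM, peptide 500 nM, SAM 20 uM) was detected with 0.5 ug/mL rabbit anti-H3K9me1 antibody.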
Starred values were filed as active, the others as inactive; ! = repeats disagree; [ ] = remark or other dose. Unless noted, calls follow the shape of the dose curve; as a rule, active = well fitted curve in the direction sought with a large enough effect; inconclusive = small, poorly fitted or top-dose-only effect, or another doubt; inactive = no such curve, though single readings can be large; an effect the other way counts as inactive or inconclusive. Unless noted, % is scaled to controls: 0 for no effect and ±100 for the full control effect.

For CCSCCOC(=O)C1=C(C)NC(=O)NC1c1ccccc1 (stereo not given) the results were Tau fluor cs -18%, Tau fibril ThT -13%, Sfp PPTase inh 22%, Tau fibril FP -9%, FBPA coupling cs 1 and G9a block -10%.
O=C(COc1ccc(F)cc1Cl)Nc1ccc(S(=O)(=O)Nc2nccs2)cc1 was read as G9a block 32µM*.
`CC(=O)Nc1ccc2c(c1)nc(CN1CCCC1)n2C` gave Tau fluor cs -4%, Tau fibril ThT 4%, Sfp PPTase inh -13%, Tau fibril FP 6%, FBPA coupling cs -5 and G9a block 18µM*.
COC(=O)c1c(NC(=O)Cc2ccccc2)sc2c1CC(C)(C)NC2(C)C was read as Sfp PPTase inh 28µM* and FBPA coupling cs 1.
`Cc1ccc(/C=C/C(=O)OCC(=O)Nc2ccc3[nH]c(=O)[nH]c3c2)o1` gave G9a block 40µM*.
Screening COc1ccc(OC)c(/C=C2\Oc3cc(OCC(=O)N4CCC(C(=O)O)CC4)ccc3C2=O)c1 returned Sfp PPTase inh 16µM*, FBPA coupling cs 3 and G9a block 26%[12.7 µM].
Screening O=C(CCS(=O)(=O)c1ccc(Br)s1)Nc1cc(C(F)(F)F)cc(C(F)(F)F)c1 returned Tau fluor cs inconclusive, Tau fibril ThT -11%, Tau fibril FP 20µM* and G9a block 7%[59 µM].
For CCc1cc(=O)oc2cc(OCC(=O)N3CCC(C(=O)O)CC3)ccc12 the results were Sfp PPTase inh 10%, FBPA coupling cs -73* and G9a block inconclusive.
Screening O=[N+]([O-])c1cccc(C(=S)N2CCN(c3ccccc3F)CC2)c1 returned Tau fluor cs inconclusive, Tau fibril ThT -9%, Sfp PPTase inh -20%, Tau fibril FP 6%, FBPA coupling cs 2 and G9a block 20µM*.
CCN(CC)c1ccc(/C=N/NC(=S)NC)c(O)c1 was read as Tau fluor cs inconclusive, Tau fibril ThT inconclusive, Sfp PPTase inh -8%, Tau fibril FP 10%, FBPA coupling cs 1 and G9a block inconclusive.
For COc1ccc(NC(=O)c2cc3c(Cl)nc4ccccc4c3s2)c(OC)c1 the results were Tau fluor cs -18%, Tau fibril ThT -18%, Sfp PPTase inh 3%, Tau fibril FP 5%, FBPA coupling cs 0 and G9a block -1%[59 µM].
For COc1ccccc1N1C(=O)[C@@H]2[C@H](C1=O)[C@H](C(=O)c1ccc(OC(C)=O)cc1)N1N=CC=C[C@@H]21 the results were Tau fluor cs -13%, Tau fibril ThT inconclusive, Sfp PPTase inh -17%, Tau fibril FP -11%, FBPA coupling cs -8 and G9a block 5µM*.
For CNc1ccc(/C=C/C(=O)c2ccc3c(c2)OCCO3)cc1[N+](=O)[O-] the results were Tau fluor cs inconclusive, Tau fibril ThT 2.5µM*, Sfp PPTase inh -18%, Tau fibril FP 2%, FBPA coupling cs -1 and G9a block 8.9µM*.
For Cc1ccc2c(c1)C(C)(C)[C@]1(C)NC(=O)CCN21 the results were Tau fluor cs 5%, Tau fibril ThT 13%, Sfp PPTase inh inconclusive, Tau fibril FP 3%, FBPA coupling cs -17 and G9a block inconclusive.
`Cc1ccc2nc(SCC(=O)NCc3ccc(F)cc3)nc(=O)n2c1` gave G9a block -4%.
Cc1cc(=O)n2nc(N3CCCC(C(=O)NCc4cccc(Br)c4)C3)sc2n1 (stereo not given) was read as Sfp PPTase inh 12%, FBPA coupling cs 1 and G9a block 18%.
Screening COc1ccc(-c2nc3cnc(OC)nc3n(C)c2=O)cc1 returned Sfp PPTase inh 14%, FBPA coupling cs 6 and G9a block 8%[0.501 µM].
Screening Cn1c(=O)c2cc(C(=O)Nc3cccc(C#N)c3)sc2c2ccccc21 returned Tau fluor cs -7%, Tau fibril ThT -5%, Tau fibril FP -10% and G9a block 30%[59 µM].
Screening O=C(Cc1c[nH]c2ccccc12)Nc1cccc(S(=O)(=O)N2CCCCC2)c1 returned Tau fluor cs -27%, Tau fibril ThT -3%, Sfp PPTase inh 13%, Tau fibril FP 5%, FBPA coupling cs 0 and G9a block 45µM*.
For Cc1ccc(S(=O)(=O)c2cn(CC(=O)Nc3ccc4c(c3)OCO4)c3ccc(C)cc3c2=O)cc1 the results were Tau fluor cs -30%, Tau fibril ThT -3%, Tau fibril FP -8% and G9a block inconclusive.
COc1ccc2nc3cc(Cl)ccc3c(C#N)c2c1 was read as Tau fluor cs -17%, Tau fibril ThT -17%, Sfp PPTase inh 6%, Tau fibril FP 3%, FBPA coupling cs 2 and G9a block 50µM*.
Screening CCN(CC)S(=O)(=O)c1ccc(Cl)c(NC(=O)COC(=O)c2ccc([N+](=O)[O-])o2)c1 returned Tau fluor cs inconclusive, Tau fibril ThT inconclusive, Sfp PPTase inh 5%, Tau fibril FP 4%, FBPA coupling cs -11 and G9a block -2%[12.7 µM].
O=C(N/N=C/c1cc(Br)cc([N+](=O)[O-])c1O)c1ccc(NC(=O)c2ccc(F)cc2)cc1 was read as Sfp PPTase inh 22%, FBPA coupling cs 4 and G9a block 35µM*.
`Cc1ccc(S(=O)(=O)N2CCC(c3nnc(-c4cccc(C)c4)o3)CC2)cc1` gave Tau fluor cs -26%, Tau fibril ThT inconclusive, Tau fibril FP -5% and G9a block 3.5µM*.
Cc1ccc2c(c1)c1c3n2CCN(C(=O)c2cccc(C(F)(F)F)c2)C3CCC1 (stereo not given) was read as Tau fluor cs -21%, Tau fibril ThT -9%, Tau fibril FP 2% and G9a block 7.9µM*.
`Cc1ccnc(SCC(=O)N2CCc3ccccc32)n1` gave Sfp PPTase inh 14%, FBPA coupling cs 0 and G9a block 18%.
Screening CC1(C)c2ssc(=S)c2-c2ccccc2N1C(=O)CSC1=NCCS1 returned Tau fluor cs inconclusive, Tau fibril ThT inconclusive, Sfp PPTase inh -4%, Tau fibril FP -3%, FBPA coupling cs -1 and G9a block 25µM*.
`COc1ccc(OC)c2sc(N3CCc4ccccc4C3)nc12` gave Tau fluor cs inconclusive, Tau fibril ThT inconclusive, Sfp PPTase inh -25%, Tau fibril FP -4%, FBPA coupling cs -2 and G9a block inconclusive.

Screening results as filed in PubChem BioAssay.
